Experimental data reported in PubChem BioAssay.
Activity calls are given as the source filed them.

How the values were obtained:
Albumin (Bos taurus) = Albumin (Bos taurus) (UniProt P02769); assay: bovine serum albumin binders on microarray, profiling panel, artefact control for SMM control protein annotation, biochemical, small-molecule microarray, Alexa647 label, 635/667 nm fluorescence (AID 1118); details: BSA-A647 binding, fluorescence 635 nm, higher = more signal;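 further: score merges 667 nm emission intensity and signal-to-noise per printed compound spot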
[1] = small-molecule microarray binders of probe aXIP, primary screen, biochemical, NeuroSMM set, 635/667 nm fluorescence (AID 1119); details: higher = more signal, called active from +8 up or from −8 down;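 further: probe is the protein aXip251-270 applied at 1 µg/mL to compound-printed slides; binding of probe to printed compounds measured as 667 nm fluorescence plus signal to noise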
[2] = small-molecule binders of probe aNOTCH3, primary screen, biochemical, small-molecule microarray, 635/667 nm fluorescence (AID 1120); details: higher = more signal;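 further: probe is a biotin-tagged antibody raised against NOTCH3 rather than NOTCH3 protein; score merges spot fluorescence near 667 nm with spot signal to noise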
[3] = small-molecule binders of probe aNOTCH2, primary screen, biochemical, small-molecule microarray, 635/667 nm fluorescence (AID 1121); details: higher = more signal;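 further: score merges feature fluorescence read at 667 nm with its signal to noise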
[4] = biological target: Carbonic anhydrase 2 (Homo sapiens) (UniProt P00918); assay: CAII small-molecule binders, profiling panel, biochemical, small-molecule microarray, Alexa647-labelled CAII (AID 1122); details: CAII-A647 binding fluorescence, higher = more signal
[5] = COS7 lysate on small-molecule microarray, probe aHis, 635 nm (AID 1123); details: COS7 cell lysate, fluorescence, higher = more signal;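 further: z-score combines 667nm fluorescence intensity with signal-to-noise per printed compound spot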
[6] = compound binding in COS7 lysate, probe aLAP1, primary screen, cell lysate, small-molecule microarray (AID 1124); details: probe aLAP1, fluorescence, higher = more signal;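 further: lysate comes from COS7 cells expressing LAP1 and is applied at 0.3 µg/mL; score merges spot fluorescence near 667 nm with signal-to-noise over triplicate slides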
Sam68 (KHDRBS1) = assay: Sam68 small-molecule binders, primary screen, biochemical, small-molecule microarray, 635 nm fluorescence (AID 1125); details: small-molecule microarray binding, higher = more signal;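 further: score merges 667 nm channel intensity with signal to noise over triplicate slides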
[7] = test system: Chordin-like protein 2 (CHRDL2); assay: CHRDL2 small-molecule binders, primary screen, biochemical, small-molecule microarray, 635 nm fluorescence (AID 1126); details: small-molecule microarray binding, fluorescence 635 nm; higher = more signal;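 further: printed compound slides probed with Chrdl2 protein at 4 µg/mL for 1 h at 4 C; score merges 667 nm emission intensity with signal to noise over three replicate slides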
[8] = biological target: Concanavalin-A (Canavalia ensiformis) (UniProt P02866); assay: ConA small-molecule binders, primary screen, artefact control for SMM control protein annotation, biochemical, small-molecule microarray, Alexa647 label, 635 nm (AID 1127); details: ConA-A647 binding fluorescence, higher = more signal;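 further: z combines 667 nm emission intensity with signal-to-noise across three replicate slides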
Chain of Concanavalin-A (Canavalia ensiformis) (P02866 whole entry, looked up): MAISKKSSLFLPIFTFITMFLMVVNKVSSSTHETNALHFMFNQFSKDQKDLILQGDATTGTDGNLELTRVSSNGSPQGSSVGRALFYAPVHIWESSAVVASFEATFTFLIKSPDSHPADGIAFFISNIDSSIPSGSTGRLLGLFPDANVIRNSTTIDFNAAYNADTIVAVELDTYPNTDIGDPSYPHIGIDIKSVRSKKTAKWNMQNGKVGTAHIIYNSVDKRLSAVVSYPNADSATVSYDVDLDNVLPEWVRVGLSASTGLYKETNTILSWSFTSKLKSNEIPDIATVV

Chain of Albumin (Bos taurus) (P02769 whole entry, looked up): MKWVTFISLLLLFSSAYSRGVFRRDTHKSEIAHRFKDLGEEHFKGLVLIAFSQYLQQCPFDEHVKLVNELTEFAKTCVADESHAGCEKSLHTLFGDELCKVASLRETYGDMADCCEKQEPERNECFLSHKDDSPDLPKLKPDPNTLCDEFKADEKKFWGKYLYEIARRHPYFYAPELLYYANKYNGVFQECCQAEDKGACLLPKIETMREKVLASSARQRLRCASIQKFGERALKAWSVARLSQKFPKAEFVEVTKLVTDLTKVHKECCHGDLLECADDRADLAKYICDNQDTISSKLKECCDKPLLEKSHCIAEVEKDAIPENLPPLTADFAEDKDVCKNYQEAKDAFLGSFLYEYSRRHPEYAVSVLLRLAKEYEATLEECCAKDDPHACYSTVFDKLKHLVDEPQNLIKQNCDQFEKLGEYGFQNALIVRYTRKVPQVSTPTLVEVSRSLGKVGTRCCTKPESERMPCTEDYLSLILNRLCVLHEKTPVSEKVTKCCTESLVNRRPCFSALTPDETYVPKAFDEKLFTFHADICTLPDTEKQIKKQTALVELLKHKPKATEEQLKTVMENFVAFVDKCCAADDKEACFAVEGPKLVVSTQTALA

| Structure (SMILES) | composite z-score (Albumin (Bos taurus)) | composite Z-score [1] | composite z-score [2] | composite z-score [3] | composite z-score [4] | composite z-score [5] | composite z-score [6] | composite z-score (Sam68 (KHDRBS1)) | composite z-score [7] | composite z-score [8] |
| --- | --- | --- | --- | --- | --- | --- | --- | --- | --- | --- |
| CC(C)c1ccc(NN2C(C(O)c3ccc(N(C)C)cc3)C=CC3C(=O)N(c4ccccc4)C(=O)C32)cc1 (stereo not given) | 0.961 | -0.343 (inactive) | 0.432 | 0.0147 | 0.393 | 2.76 | -0.161 | 1.29 | -0.0118 | 1.16 |
| CCOC(=O)C[C@H]1[C@H](OC(=O)Cc2ccc3c(c2)OCO3)[C@@H](NC(=O)c2ccc(-c3ccccc3)cc2)c2cc(OCCCO)ccc2N1C(=O)c1ccccc1 | 0.731 | 0.133 (inactive) | 0.0316 | -0.0649 | 0.364 | 0.341 | -0.202 | 0.792 | 0.379 | 0.645 |
| CN(C)CCCCCCNC(=O)[C@H]1C[C@H]2C(=O)N[C@@H](CCCCN)C(=O)N2[C@H]1c1ccc(O)cc1 | 0.987 | 5.54 (inactive) | 1.78 | 0.657 | 0.586 | 4.3 | 1.16 | 1.34 | 1.45 | 1.25 |
| COc1ccc(CCNC(=O)[C@@]2(Sc3ccc(C)cc3)CC(=O)N(Cc3ccccc3Cl)[C@@H]2c2ccc(CO)cc2I)cc1 | 0.331 | -0.0194 (inactive) | -0.177 | -0.0814 | 0.76 | 1.71 | 1.18 | 0.361 | 0.0024 | -0.233 |
| O=C(CS)NCCCCCCNC(=O)[C@H]1C[C@H]2C(=O)N3CCC[C@H]3C(=O)N2[C@H]1c1cccc(OCCO)c1 | 0.0023 | -0.254 (inactive) | 0.0242 | -0.105 | 0.528 | 2.51 | 0.407 | 1.29 | 0.97 | 1.02 |
| COC(=O)c1ccc(OC)c(/C=C\CC(OC(C)=O)c2ccccc2)c1 (stereo not given) | 0.652 | -0.192 (inactive) | -0.276 | -0.149 | 0.971 | 0.718 | -0.0984 | -0.215 | 1.1 | 1.15 |
| O=C(CS)NCCCCCCNC(=O)[C@@H]1C[C@@H]2C(=O)N3CCC[C@H]3C(=O)N2[C@@H]1c1ccc(O)cc1 | -0.766 | 3.04 (inactive) | -0.273 | -0.116 | 0.645 | 2.88 | 0.827 | 0.5 | 0.361 | 0.443 |
| CC(C)N1C(=O)[C@@]2(c3ccc([N+](=O)[O-])cc3)CC(=O)N(CC34CC5CC(CC(C5)C3)C4)[C@@H]2c2ccc(CO)cc21 | -0.747 | -0.0775 (inactive) | 0.49 | -0.237 | -0.531 | 0.773 | 0.632 | -0.507 | -1.27 | 0.134 |
| CS(=O)(=O)CCOC(=O)C1=CC(c2ccc(CO)cc2)=CC(C2CC2)N(Cc2cc3c(cc2Br)OCO3)C=C1C(=O)OCCS(C)(=O)=O (stereo not given) | 0.381 | -0.0662 (inactive) | 0.143 | -0.0902 | 0.618 | 2.29 | 0.487 | 1.3 | 0.37 | 0.927 |
| C[N+](C)(C)CCCCCCNC(=O)[C@H]1C[C@H]2C(=O)N3CCC[C@H]3C(=O)N2[C@H]1c1ccc(O)cc1 | -0.608 | 0.287 (inactive) | 0.0039 | -0.107 | 0.5 | 1.73 | -0.379 | 0.485 | 0.472 | 0.709 |
| O=C1O[C@@H](c2ccccc2)[C@@H](c2ccccc2)N2[C@@H](c3ccc(OCCO)cc3)[C@]3(C(=O)Nc4ccccc43)[C@@H](C(=O)Nc3nc4ccccc4s3)[C@H]12 | 0.915 | 0.755 (inactive) | 0.372 | -0.0028 | 0.593 | 2.45 | 0.262 | 1.3 | 0.477 | 1.11 |
| [N-]=[N+]=NCc1ccccc1C[C@]1(C(=O)NCCN2CCOCC2)N=C(c2ccc(OCCCO)cc2)O[C@H]1c1ccccc1N=[N+]=[N-] | 0.926 | 0.255 (inactive) | 0.356 | 0.253 | 0.599 | 2.62 | 0.645 | 1.29 | -0.509 | 1.16 |
| [N-]=[N+]=Nc1ccccc1C[C@]1(C(=O)NCCN2CCOCC2)N=C(c2ccc(OCCCO)cc2)O[C@H]1c1ccccc1 | 0.323 | 0.619 (inactive) | 0.194 | -0.0849 | 0.597 | 2.7 | 0.203 | 1.3 | 0.497 | 0.702 |
| COC(=O)C[C@@H]1C[C@H](C)[C@]2(O1)C(=O)N(Cc1ccccc1)c1ccc(NC(C)=O)cc12 | -0.211 | -0.209 (inactive) | -0.116 | -0.185 | -0.153 | 0.117 | -0.0791 | -0.506 | 0.343 | 0.0104 |
| Cc1ccc(S[C@]2(C(=O)NCC(C)C)CC(=O)N(Cc3ccccc3)[C@@H]2c2ccc(CO)cc2I)cc1 | 0.256 | 0.552 (inactive) | 0.0301 | -0.125 | 0.633 | 1.21 | 0.888 | 1.18 | 0.718 | 0.939 |
| O=C1OCCC=C[C@H]2OC34C=CCN(c5ccc6ccccc6c5)C(=O)[C@H]3N(CCCCCO)C(=O)[C@@H]4C12 (stereo not given in full) | 0.388 | 1.1 (inactive) | -0.0647 | -0.0443 | 0.897 | 2.11 | 0.859 | -0.222 | 0.254 | -0.119 |
